Composite z-score and z-score data for 14 compounds are collected here from PubChem BioAssay.

Experiment [1] is described as follows: binders of probe aFSTL3 on microarray, primary screen, stem cell growth factor project, biochemical, small-molecule microarray, fluorescence 635/667 (AID 1064).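 Note: measures binding of the biotinylated anti-FSTL3 antibody to printed compounds.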 Conditions: higher = more signal.
Experiment [2] can be described thus: binders from COS7 lysate, DM2A8 probe, primary screen, torsin A project, cell lysate, small-molecule microarray, fluorescence 635/667 (AID 1065). Conditions: higher = more signal, COS7 lysate expressing mutant human TOR1A.
Experiment [3] can be described thus: binders of probe aFGF2 on microarray, primary screen, stem cell growth factor project, biochemical, small-molecule microarray, fluorescence 635/667 (AID 1067).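 Note: measures binding of biotinylated aFGF2 protein to printed compounds on slides; z-score merges feature fluorescence and signal-to-noise across triplicate slides.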 The note with it: higher = more signal.
Experiment [4] can be described thus: binders of probe aFGF10 on microarray, primary screen, stem cell growth factor project, biochemical, small-molecule microarray, fluorescence 635/667 (AID 1071).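 Note: score merges 667 nm spot intensity and signal to noise from triplicate slides.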 Conditions: higher = more signal.
Experiment [5] deals with Neurogenic locus notch homolog protein 2 (Homo sapiens) (UniProt Q04721). Briefly: Notch2 binders on small-molecule microarrays, primary screen, biochemical, small-molecule microarray, 635 nm fluorescence, stem cell growth factors (AID 1073). Conditions: Notch2 binding, higher = more signal.
Experiment [6] concerns the target Pro-neuregulin-1, membrane-bound isoform (Homo sapiens) (UniProt Q02297). Briefly: NRG1 binders on small-molecule microarrays, primary screen, psychiatric disease protein project, biochemical, small-molecule microarray, fluorescence 635/667 (AID 1075).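 Note: score combines 667 nm spot fluorescence with signal to noise.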 Conditions: NRG1 binding, 635 nm fluorescence, higher = more signal.
For experiment [7], the system named is Neuregulin-1 EGF-like domain. As to the kind of experiment: binders of neuregulin-1 EGF-like domain, primary screen, biochemical, small-molecule microarray, 635 nm fluorescence (AID 1081).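 Note: binding of the protein to compounds printed on small-molecule microarray slides.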 The note with it: small-molecule microarray binding, higher = more signal.
A short description of experiment [8]: FRG1 promoter luciferase signal modulators, primary screen, FRG1 inhibition for FSHD, cell-based, C2C12 myotubes, firefly/Renilla luciferase, luminescence (AID 1084). The note with it: higher = more signal, called active from +8 up or from −8 down.
Experiment [9] can be described thus: binders of probe aFST on microarray, primary screen, stem cell growth factor project, biochemical, small-molecule microarray, fluorescence 635/667 (AID 1086).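 Note: score merges 667 nm fluorescence with signal-to-noise of each printed compound spot.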 Conditions: higher = more signal.
Experiment [10] in a line: binders of probe aHhip on microarray, primary screen, stem cell growth factor project, biochemical, small-molecule microarray, fluorescence 635/667 (AID 1087).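 Note: score merges spot fluorescence at 667nm with spot signal to noise ratio.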 Conditions: higher = more signal.

Molecules are shown by their SMILES. Active and inactive are the calls of the source.

Chain of Neurogenic locus notch homolog protein 2 (Homo sapiens) (Q04721 whole entry, looked up, canonical isoform): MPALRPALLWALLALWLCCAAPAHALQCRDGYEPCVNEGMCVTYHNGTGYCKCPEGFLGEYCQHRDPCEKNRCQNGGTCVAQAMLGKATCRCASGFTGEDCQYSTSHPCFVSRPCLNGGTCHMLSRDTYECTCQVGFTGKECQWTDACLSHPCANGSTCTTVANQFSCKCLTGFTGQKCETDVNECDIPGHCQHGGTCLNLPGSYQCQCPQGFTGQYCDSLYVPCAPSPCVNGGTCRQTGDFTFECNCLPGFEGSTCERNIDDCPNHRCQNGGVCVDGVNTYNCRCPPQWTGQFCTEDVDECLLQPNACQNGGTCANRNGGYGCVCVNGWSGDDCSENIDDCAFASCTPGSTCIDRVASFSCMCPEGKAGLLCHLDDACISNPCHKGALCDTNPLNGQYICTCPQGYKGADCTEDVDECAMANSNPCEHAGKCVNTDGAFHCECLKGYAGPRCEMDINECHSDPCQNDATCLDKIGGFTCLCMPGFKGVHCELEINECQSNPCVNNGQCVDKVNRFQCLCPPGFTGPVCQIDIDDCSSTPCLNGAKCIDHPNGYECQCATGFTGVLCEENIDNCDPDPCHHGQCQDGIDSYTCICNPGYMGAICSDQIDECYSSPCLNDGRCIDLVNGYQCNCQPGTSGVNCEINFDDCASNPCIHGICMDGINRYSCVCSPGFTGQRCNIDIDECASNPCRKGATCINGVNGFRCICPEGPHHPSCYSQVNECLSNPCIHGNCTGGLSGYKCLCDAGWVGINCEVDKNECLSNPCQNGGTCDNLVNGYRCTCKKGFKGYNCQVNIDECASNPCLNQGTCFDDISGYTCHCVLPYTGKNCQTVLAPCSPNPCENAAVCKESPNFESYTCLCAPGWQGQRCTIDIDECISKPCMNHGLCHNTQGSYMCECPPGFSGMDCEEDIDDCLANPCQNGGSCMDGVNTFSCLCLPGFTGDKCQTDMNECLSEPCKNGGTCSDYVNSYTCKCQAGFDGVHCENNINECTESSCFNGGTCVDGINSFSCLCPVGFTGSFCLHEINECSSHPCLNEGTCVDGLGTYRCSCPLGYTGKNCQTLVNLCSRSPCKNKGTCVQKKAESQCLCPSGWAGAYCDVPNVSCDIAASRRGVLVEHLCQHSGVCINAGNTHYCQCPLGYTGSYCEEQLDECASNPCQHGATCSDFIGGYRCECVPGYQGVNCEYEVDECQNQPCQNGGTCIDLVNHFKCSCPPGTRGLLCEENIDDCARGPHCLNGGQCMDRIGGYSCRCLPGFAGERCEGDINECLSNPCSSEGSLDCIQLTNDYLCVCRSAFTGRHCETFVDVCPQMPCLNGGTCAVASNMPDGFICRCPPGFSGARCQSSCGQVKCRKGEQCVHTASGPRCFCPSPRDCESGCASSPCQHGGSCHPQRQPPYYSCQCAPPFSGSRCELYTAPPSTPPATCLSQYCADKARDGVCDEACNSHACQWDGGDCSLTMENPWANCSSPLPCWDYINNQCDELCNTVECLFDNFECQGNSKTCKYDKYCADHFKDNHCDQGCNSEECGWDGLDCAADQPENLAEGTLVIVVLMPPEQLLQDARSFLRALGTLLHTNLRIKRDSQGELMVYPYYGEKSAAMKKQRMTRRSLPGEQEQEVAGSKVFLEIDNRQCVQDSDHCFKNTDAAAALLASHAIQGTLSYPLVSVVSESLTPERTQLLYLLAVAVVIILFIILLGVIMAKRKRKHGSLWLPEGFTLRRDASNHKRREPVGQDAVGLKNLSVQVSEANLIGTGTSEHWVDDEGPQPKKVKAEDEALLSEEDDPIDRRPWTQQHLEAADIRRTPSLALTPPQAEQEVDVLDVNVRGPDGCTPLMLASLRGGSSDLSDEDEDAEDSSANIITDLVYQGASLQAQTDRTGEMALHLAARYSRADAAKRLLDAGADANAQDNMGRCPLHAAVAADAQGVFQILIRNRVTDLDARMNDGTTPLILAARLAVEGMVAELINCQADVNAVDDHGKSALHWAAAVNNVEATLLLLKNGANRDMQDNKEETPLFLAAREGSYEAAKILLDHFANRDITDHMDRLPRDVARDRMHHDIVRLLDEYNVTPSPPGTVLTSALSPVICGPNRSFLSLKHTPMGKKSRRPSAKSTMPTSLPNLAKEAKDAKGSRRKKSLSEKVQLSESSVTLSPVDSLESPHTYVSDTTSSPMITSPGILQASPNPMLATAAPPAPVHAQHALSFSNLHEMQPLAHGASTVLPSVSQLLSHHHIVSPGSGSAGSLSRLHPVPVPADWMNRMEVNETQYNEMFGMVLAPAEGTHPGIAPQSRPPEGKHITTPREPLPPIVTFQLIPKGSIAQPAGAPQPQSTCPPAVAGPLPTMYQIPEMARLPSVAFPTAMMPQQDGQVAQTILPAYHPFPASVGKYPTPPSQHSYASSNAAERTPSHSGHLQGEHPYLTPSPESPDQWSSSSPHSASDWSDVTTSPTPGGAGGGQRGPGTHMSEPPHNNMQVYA
Chain of Pro-neuregulin-1, membrane-bound isoform (Homo sapiens) (Q02297 whole entry, looked up, the tested form may be a part, canonical isoform): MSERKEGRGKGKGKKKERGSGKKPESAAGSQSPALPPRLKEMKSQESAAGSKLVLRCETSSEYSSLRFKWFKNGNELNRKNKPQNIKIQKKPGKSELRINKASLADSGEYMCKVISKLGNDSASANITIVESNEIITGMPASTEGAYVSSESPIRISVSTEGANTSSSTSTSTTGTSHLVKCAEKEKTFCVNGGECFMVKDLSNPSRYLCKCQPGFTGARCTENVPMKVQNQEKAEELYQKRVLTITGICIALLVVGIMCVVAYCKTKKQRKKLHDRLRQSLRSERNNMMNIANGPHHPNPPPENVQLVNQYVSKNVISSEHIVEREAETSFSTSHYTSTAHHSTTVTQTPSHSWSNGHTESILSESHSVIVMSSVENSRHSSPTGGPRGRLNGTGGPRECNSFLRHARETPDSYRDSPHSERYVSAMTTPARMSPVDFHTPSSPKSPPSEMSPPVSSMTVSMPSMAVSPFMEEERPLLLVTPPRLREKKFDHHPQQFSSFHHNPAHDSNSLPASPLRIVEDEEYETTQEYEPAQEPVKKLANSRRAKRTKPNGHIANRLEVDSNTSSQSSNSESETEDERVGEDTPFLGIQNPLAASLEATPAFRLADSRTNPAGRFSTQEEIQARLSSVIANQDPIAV

`O=C1c2ccccc2[C@](Cc2ccccc2I)(C(=O)O)[C@H](c2ccc(CO)cc2)N1C1CCCCC1`: the composite z-score came to 0.007 in [1]; 0.297 in [2]; 0.0545 in experiment [3]; 1.06 in experiment [4]; 1.56 in [5]; 1.22 in [6]. Further, the results for the composite z-score in experiment [7], in experiment [9] and in experiment [10] were 1.32, 0.892 and 0.011, respectively. In [8], the z-score is 0.287 (inactive).

Consider `COc1ccc(CCNC(=O)[C@@]2(c3ccc([N+](=O)[O-])cc3)CC(=O)N(C(C)C)[C@@H]2c2ccc(CO)cc2)cc1`, for which the composite z-score in experiment [1] was 0.988; in [2] it was -0.716; in [3], -0.116; in [4], -0.94; in experiment [5] it was -1.38; in experiment [6], 1.57. Further, the composite z-score in [7] is 0.987; in experiment [9], -0.529; in experiment [10], -0.265. For the same compound, the z-score in [8] is -1.39 (inactive).

As to `[N-]=[N+]=Nc1ccccc1C[C@@]1(C(=O)N2CCOCC2)N=C(c2ccc(OCCCO)cc2)O[C@@H]1c1ccccc1N=[N+]=[N-]`, the composite z-score came to 1.14 in experiment [1]; 0.782 in experiment [2]; 0.195 in experiment [3]; 0.707 in experiment [4]; 1.45 in experiment [5]; 0.889 in experiment [6]. Besides, the composite z-score in [7] worked out at 1.12; in experiment [9] it was 1.18; in experiment [10] it was 0.0511. Besides, the z-score in experiment [8] was -1.36 (inactive).

In the case of `CC(C)(C)OC(=O)CC[C@@]1(C(=O)NCc2ccccc2)N=C(c2ccc(OCCCO)cc2)O[C@@H]1c1ccccc1`, the composite z-score in experiment [1] is 0.844; in experiment [2], 1.96; in experiment [3], 0.0096; in experiment [4] it was 0.0922; in experiment [5], 1.24; in experiment [6], 1.5. The results for the composite z-score in experiment [7], in [9] and in experiment [10] were 1.27, 1.14 and -0.304, respectively. The z-score in experiment [8] was -2.49 (inactive).

`CC(=O)NCCCC[C@@H]1NC(=O)[C@H]2C[C@@H](C(=O)NCCCCCCN(C)C)[C@@H](c3cccc(OCCO)c3)N2C1=O`: the composite z-score came to 0.0256 in experiment [1]; 2.05 in experiment [2]; 0.0996 in [3]; 1.24 in experiment [4]; 1.54 in experiment [5]; 0.681 in experiment [6]. The composite z-score in experiment [7] was found to be 1.35; in experiment [9], 0.861; in experiment [10], 0.0053. The z-score in [8] was 2.92 (inactive).

Consider `C[C@@H]1CC[C@H]2C(=O)N3CCC[C@H]3C(=O)N2[C@H]1c1ccc(Br)cc1`, for which the composite z-score in experiment [1] was -0.162; in experiment [2], 0.0769; in [3] it was -0.11; in experiment [4], -0.121; in experiment [5], -0.829; in experiment [6], -0.267. The figures for the composite z-score in experiment [7], in [9] and in experiment [10] were 0.0421, -0.0423 and 0.0274, respectively. Also, the z-score in experiment [8] was -0.228 (inactive).

Turning to `COc1ccc(-c2ccccc2[C@@H]2N[C@H](C(=O)O)CC[C@H]2C)cc1`, the composite z-score in experiment [1] was -0.285; in experiment [2] it was -0.0323; in [3], -0.132; in experiment [4] it was 0.277; in experiment [5], 0.244; in experiment [6], -0.233. Moreover, the composite z-score in experiment [7] is 0.424; in experiment [9], 0.0952; in experiment [10], -0.134. Further, in experiment [8], the z-score is -0.438 (inactive).

For `O=C1OCCC=C[C@H]2OC34C=CCN(Cc5ccccc5)C(=O)[C@H]3N(CCO)C(=O)[C@@H]4C12` (stereo not given in full), the composite z-score in [1] was 0.672; in experiment [2] it was -0.465; in experiment [3], -0.183; in experiment [4], -0.575; in experiment [5], -0.607; in [6], -0.419. Also, the composite z-score was -0.574 in experiment [7], -0.402 in experiment [9] and -0.0645 in [10]. Further, in experiment [8], the z-score was 0.135 (inactive).

As to `O=C1O[C@@H](c2ccccc2)[C@@H](c2ccccc2)N2[C@@H](c3ccc(OCCO)cc3)[C@]3(C(=O)Nc4ccc(C#CCCO)cc43)[C@@H](C(=O)N3CCN(c4ncccn4)CC3)[C@H]12`, the composite z-score was -0.375 in experiment [1]; 0.388 in experiment [2]; 0.0364 in experiment [3]; 0.617 in [4]; 0.731 in experiment [5]; 1.2 in experiment [6]. Also, the composite z-score in [7] was 1.2; in [9] it was 0.488; in experiment [10] it was -0.171. The z-score in experiment [8] is 0.126 (inactive).

For `O=C1O[C@H](c2ccccc2)[C@H](c2ccccc2)N2[C@H]1[C@@H](C(=O)Nc1nc3ccccc3s1)[C@]1(C(=O)Nc3ccc(C#CC4=CCCCC4)cc31)[C@H]2c1ccccc1OCCO`, the composite z-score is -0.572 in [1]; 0.255 in experiment [2]; 0.0075 in [3]; 0.552 in [4]; 1.16 in experiment [5]; 1.59 in experiment [6]. Moreover, the values for the composite z-score in experiment [7], in [9] and in experiment [10] were 1.06, 0.459 and -0.0726, respectively. In addition, the z-score in experiment [8] is 0.59 (inactive).

Consider `COc1ccc([Si](C)(C)[C@H]2[C@H](CC(=O)N3Cc4ccccc4C[C@H]3CO)O[C@@]3(C(=O)N(Cc4cccc(N5CCOC5=O)c4)c4ccccc43)[C@@H]2C)cc1`, for which the composite z-score was 0.0766 in experiment [1]; 0.882 in experiment [2]; -0.128 in [3]; 0.157 in experiment [4]; 0.123 in experiment [5]; 0.676 in [6]. The composite z-score was 0.95 in experiment [7], 0.158 in [9] and -0.264 in experiment [10]. For the same compound, the z-score in experiment [8] is -2.72 (inactive).

For `CCOC(=O)C[C@H]1[C@H](OC(=O)Cc2ccc3c(c2)OCO3)[C@@H](NC(=O)CC(C)C)c2cc(OCCCO)ccc2N1C(=O)c1ccccc1`, the composite z-score in [1] is -0.0798; in [2], 0.128; in experiment [3] it was 0.0021; in experiment [4], 0.782; in [5], 0.797; in [6], -0.0284. Moreover, the composite z-score was 0.855 in [7], 0.0004 in [9] and -0.0994 in experiment [10]. Also, the z-score in experiment [8] was -1.2 (inactive).

With `O=C(NCc1ccccc1)c1ccc(Br)cc1[N+](=O)[O-]`, the composite z-score was -0.375 in experiment [1]; 0.13 in experiment [2]; -0.138 in experiment [3]; 0.438 in experiment [4]; 0.596 in [5]; 0.661 in experiment [6]. Further, the composite z-score in experiment [7] was 0.341; in experiment [9], 0.514; in experiment [10], -0.114. Besides, the z-score in experiment [8] was -0.567 (inactive).

For `CO[C@H]1COC(=O)[C@H](C)NC(=O)CC=C[C@@H](C)[C@H](NS(=O)(=O)c2ccc(C)cc2)COC(=O)[C@@H](OCc2ccccc2)C=C[C@@H]1C`, the composite z-score was -0.452 in experiment [1]; 0.148 in experiment [2]; -0.183 in [3]; -0.0799 in [4]; -0.563 in experiment [5]; -0.157 in experiment [6]. Besides, the composite z-score in experiment [7] was -0.477; in [9], -0.234; in experiment [10], -0.0237. In [8], the z-score was -0.0584 (inactive).
